# Data reported in the supplement of paper PMC4466140.
# Molecular target: AgAbp1
# Assay: SPOT peptide array binding signal intensity (averaged, normalized) (arbitrary units (background-subtracted, floor 0; scale differs between SH3 domains)); higher = stronger binding of the SH3 domain to the peptide
# Procedure, shortened: (§1)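 Cellulose membranes carried synthetic 15-mer peptides with cysteines swapped for serines. These were incubated overnight at 4°C with 10 μg/ml of GST-fused SH3 domains from four yeast species in TBS-based blocking buffer. Binding signal, detected with anti-GST antibody and quantified in Genespotter, is the normalized, background-subtracted spot intensity averaged over replicates, in arbitrary units specific to each domain.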
row,Binder,SPOT peptide array binding signal intensity
1,KKEKKPPKIPKKVYT,2950

# Molecular target: AgBbc1
# Assay: as above
# Procedure, shortened: as §1
row,Binder,SPOT peptide array binding signal intensity
1,KKEKKPPKIPKKVYT,9.5

# Molecular target: AgBem1-D1
# Assay: as above
# Procedure, shortened: as §1
row,Binder,SPOT peptide array binding signal intensity
1,KKEKKPPKIPKKVYT,8

# Molecular target: AgBzz1-D1
# Assay: as above
# Procedure, shortened: as §1
row,Binder,SPOT peptide array binding signal intensity
1,KKEKKPPKIPKKVYT,253

# Molecular target: AgBzz1-D2
# Assay: as above
# Procedure, shortened: as §1
row,Binder,SPOT peptide array binding signal intensity
1,KKEKKPPKIPKKVYT,43

# Molecular target: AgCyk3
# Assay: as above
# Procedure, shortened: as §1
row,Binder,SPOT peptide array binding signal intensity
1,KKEKKPPKIPKKVYT,≤ 0

# Molecular target: AgFus1
# Assay: as above
# Procedure, shortened: as §1
row,Binder,SPOT peptide array binding signal intensity
1,KKEKKPPKIPKKVYT,1

# Molecular target: AgHof1
# Assay: as above
# Procedure, shortened: as §1
row,Binder,SPOT peptide array binding signal intensity
1,KKEKKPPKIPKKVYT,29.2

# Molecular target: AgHse1
# Assay: as above
# Procedure, shortened: as §1
row,Binder,SPOT peptide array binding signal intensity
1,KKEKKPPKIPKKVYT,35.5

# Molecular target: AgLsb1
# Assay: as above
# Procedure, shortened: as §1
row,Binder,SPOT peptide array binding signal intensity
1,KKEKKPPKIPKKVYT,≤ 0

# Molecular target: AgLsb4
# Assay: as above
# Procedure, shortened: as §1
row,Binder,SPOT peptide array binding signal intensity
1,KKEKKPPKIPKKVYT,1.5

# Molecular target: AgMyo5
# Assay: as above
# Procedure, shortened: as §1
row,Binder,SPOT peptide array binding signal intensity
1,KKEKKPPKIPKKVYT,≤ 0

# Molecular target: AgNbp2
# Assay: as above
# Procedure, shortened: as §1
row,Binder,SPOT peptide array binding signal intensity
1,KKEKKPPKIPKKVYT,19

# Molecular target: AgRvs167
# Assay: as above
# Procedure, shortened: as §1
row,Binder,SPOT peptide array binding signal intensity
1,KKEKKPPKIPKKVYT,2.5

# Molecular target: AgSho1
# Assay: as above
# Procedure, shortened: as §1
row,Binder,SPOT peptide array binding signal intensity
1,KKEKKPPKIPKKVYT,5

# Molecular target: AgSla1-D1-D2
# Assay: as above
# Procedure, shortened: as §1
row,Binder,SPOT peptide array binding signal intensity
1,KKEKKPPKIPKKVYT,≤ 0

# Molecular target: AgSla1-D3
# Assay: as above
# Procedure, shortened: as §1
row,Binder,SPOT peptide array binding signal intensity
1,KKEKKPPKIPKKVYT,4.5

# Molecular target: CaAbp1-D1
# Assay: as above
# Procedure, shortened: as §1
row,Binder,SPOT peptide array binding signal intensity
1,KKEKKPPKIPKKVYT,892

# Molecular target: CaAbp1-D2
# Assay: as above
# Procedure, shortened: as §1
row,Binder,SPOT peptide array binding signal intensity
1,KKEKKPPKIPKKVYT,1670

# Molecular target: CaBbc1
# Assay: as above
# Procedure, shortened: as §1
row,Binder,SPOT peptide array binding signal intensity
1,KKEKKPPKIPKKVYT,88.5

# Molecular target: CaBem1-D1
# Assay: as above
# Procedure, shortened: as §1
row,Binder,SPOT peptide array binding signal intensity
1,KKEKKPPKIPKKVYT,28

# Molecular target: CaBzz1-D1
# Assay: as above
# Procedure, shortened: as §1
row,Binder,SPOT peptide array binding signal intensity
1,KKEKKPPKIPKKVYT,1950

# Molecular target: CaBzz1-D2
# Assay: as above
# Procedure, shortened: as §1
row,Binder,SPOT peptide array binding signal intensity
1,KKEKKPPKIPKKVYT,2760

# Molecular target: CaCyk3
# Assay: as above
# Procedure, shortened: as §1
row,Binder,SPOT peptide array binding signal intensity
1,KKEKKPPKIPKKVYT,≤ 0

# Molecular target: CaFus1
# Assay: as above
# Procedure, shortened: as §1
row,Binder,SPOT peptide array binding signal intensity
1,KKEKKPPKIPKKVYT,99

# Molecular target: CaHof1
# Assay: as above
# Procedure, shortened: as §1
row,Binder,SPOT peptide array binding signal intensity
1,KKEKKPPKIPKKVYT,1

# Molecular target: CaHse1
# Assay: as above
# Procedure, shortened: as §1
row,Binder,SPOT peptide array binding signal intensity
1,KKEKKPPKIPKKVYT,110

# Molecular target: CaLsb1
# Assay: as above
# Procedure, shortened: as §1
row,Binder,SPOT peptide array binding signal intensity
1,KKEKKPPKIPKKVYT,0.25

# Molecular target: CaLsb4
# Assay: as above
# Procedure, shortened: as §1
row,Binder,SPOT peptide array binding signal intensity
1,KKEKKPPKIPKKVYT,≤ 0

# Molecular target: CaMyo5
# Assay: as above
# Procedure, shortened: as §1
row,Binder,SPOT peptide array binding signal intensity
1,KKEKKPPKIPKKVYT,1.5

# Molecular target: CaNbp2
# Assay: as above
# Procedure, shortened: as §1
row,Binder,SPOT peptide array binding signal intensity
1,KKEKKPPKIPKKVYT,10

# Molecular target: CaRvs167
# Assay: as above
# Procedure, shortened: as §1
row,Binder,SPOT peptide array binding signal intensity
1,KKEKKPPKIPKKVYT,2

# Molecular target: CaRvs167-3
# Assay: as above
# Procedure, shortened: as §1
row,Binder,SPOT peptide array binding signal intensity
1,KKEKKPPKIPKKVYT,4.5

# Molecular target: CaSho1
# Assay: as above
# Procedure, shortened: as §1
row,Binder,SPOT peptide array binding signal intensity
1,KKEKKPPKIPKKVYT,13

# Molecular target: CaSla1-D1-D2
# Assay: as above
# Procedure, shortened: as §1
row,Binder,SPOT peptide array binding signal intensity
1,KKEKKPPKIPKKVYT,79

# Molecular target: CaSla1-D3
# Assay: as above
# Procedure, shortened: as §1
row,Binder,SPOT peptide array binding signal intensity
1,KKEKKPPKIPKKVYT,≤ 0

# Molecular target: ScAbp1
# Assay: as above
# Procedure, shortened: as §1
row,Binder,SPOT peptide array binding signal intensity
1,KKEKKPPKIPKKVYT,901
